In PubChem BioAssay (EPA / NIEHS) one finds outcome and AC50 data, which are given here for 22 compounds.

Broadly, the AC50 is the concentration giving half of the maximal activity seen.

Each structure is given as a SMILES string. Values joined by “and” are separate entries in the source; they are usually repeats but may differ in a detail not shown here. Equal values may be shown once. More than one record can exist for a structure, and the calls need not agree. Active and inactive are the calls of the source. The calls were made as follows: active = hit-call score of the fitted dose curve at least 0.9, where 1 is the maximum; inactive = score below 0.9.

Read-out in one assay: TIMP metallopeptidase inhibitor 1 (TIMP1), TIMP1 (gene 7076)
Description: BSK_MyoF_TIMP1: BioMAP Diversity Plus: MyoF Assay for TIMP metallopeptidase inhibitor 1 (TIMP1) Biomarker Activity (AID 2284269). Conditions: primary human lung fibroblasts. The method, boiled down:
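Primary human lung fibroblasts, MyoF multiplex system; chemical exposure 24 h; TIMP-1 by ELISA; positive fitting direction vs DMSO control.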
In the case of `Brc1nc2ccccc2s1`, the result was inactive. Still for that read-out and setting: as for `CC(C)CCCC(C)CCO` (stereo not drawn), the entry is “inactive”. On the same count and under the same terms, for `CC1=CC2C3C=CC(C3)C2C1C` (stereo not drawn) the value was “inactive”; for `CCN(CC)c1ccc(C=O)cc1`, “inactive”; for `C[C@]12CC[C@H]3C(=CCc4cc(O)ccc43)[C@@H]1CCC2=O`, “inactive”. With `CC(C)(C)c1cc(CCC(=O)NCCCCCCNC(=O)CCc2cc(C(C)(C)C)c(O)c(C(C)(C)C)c2)cc(C(C)(C)C)c1O`, the outcome was inactive. As to `Cc1ccc(S(=O)(=O)C(I)I)cc1`, the AC50 is 5.97 µM (active). As for `Cc1cc(O)c(C(C)(C)C)cc1C(C)(C)C`, the AC50 was 7.71 µM (active). For the compound `CCN(CC)c1ccc(N=Nc2ccccc2)cc1`, the outcome was inactive.

Regarding `CCOC(C=C(C)CCC=C(C)C)OCC`, the AC50 is 3.97 µM (active).

Read-out in the next assay: Tissue plasminogen activator (tPA), PLAT (gene 5327)
Description: BSK_BF4T_tPA: BioMAP Diversity Plus: BF4T Assay for Tissue plasminogen activator (tPA) Biomarker Activity (AID 2284272). Conditions: primary human bronchial epithelial cells with fibroblasts. In outline:
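tPA level quantified by ELISA at 24 h post-treatment in bronchial epithelial/dermal fibroblast co-cultures, gain of signal scored against DMSO baseline. Parallel cultures stained with 0.1% SRB (560 nm) to flag overt cytotoxicity.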
On to `C[Si](Cl)(Cl)CCC(F)(F)C(F)(F)C(F)(F)C(F)(F)C(F)(F)C(F)(F)F`, for which the outcome was inactive. Take `NC(O)(C(F)(F)F)C(F)(F)F`: the outcome was inactive.

Take `OCC(F)(F)C(F)(F)C(F)(F)CO`: the outcome was inactive.

As to `CCOC(=O)CC(=O)C(F)(F)C(F)(F)F`, the result was inactive.

With `O=C(Cl)C(F)(F)C(F)(F)C(F)(F)C(F)(F)C(F)(F)C(F)(F)C(F)(F)F`, the outcome was inactive. For the compound `CN(C(=O)C(F)(F)C(F)(F)C(F)(F)F)[Si](C)(C)C`, the outcome was inactive. For `COC(F)(C(F)F)C(F)(F)F` (stereo not drawn), the result was inactive. For the compound `FC(F)(F)C(F)(F)C(F)(F)CC1CO1` (stereo not drawn), the result was inactive. As for `O=C(O)C(F)(F)OC(F)(F)C(F)(F)OC(F)(F)C(F)(F)OC(F)(F)F`, the concentration at half-maximal activity (AC50) is 20 µM (active) and 5.38 µM (active); the outcome was inactive. Consider `O=C(O)C(F)(F)C(F)(F)C(F)(F)C(F)(F)C(F)(F)C(F)(F)C(F)F`, for which the outcome was inactive. On to `NC(=O)C(F)(F)C(F)(F)C(F)(F)C(F)(F)C(N)=O`, for which the outcome was inactive. As to `O=C(O)CCC(F)(F)C(F)(F)C(F)(F)F`, the outcome was inactive.
